System: PPARg DBDmut:RXRa IVT, anti-PPARg (DBD mutation: PPARg1 K132A/R137A, NR concentration 270 nM, RXRa partner concentration 90 nM)
Assay: PBM binding z-score (relative to random genomic background probes); higher = stronger binding; sequences stand for … in GC…GCGATTGACAGCGTAGAATGAAGG
Procedure, shortened: (§1)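 Binding buffer was PBS pH 7.4 with 2% milk, 0.02% Triton X-100, 1 mM DTT, 0.2 mg/mL BSA and 0.4 mg/ml salmon testes DNA. In it, ligand-free nuclear receptor dimers were incubated 1 h on custom Agilent 4×180K protein-binding microarrays carrying double-stranded probes. Antibodies against each partner (one per run) detected binding, and z-scores were calculated against random background probes after regression normalization of scanned fluorescence.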

Sequence	PBM binding z-score
TCTTGTAGATCAAGCAGGTTAATAAAGCCTGAGT	-0.163
CCAGACAGGTGAAAGGTACCTCAGTCTGGTACGC	-0.554
CGTCCAAGGGCATAGGAGGTCAGTGAAGACAGAT	-0.528
CAAACTAGGTCACGATAGGTCAAAGTCGAATGAC	3.89
TCTCGGAGGACACCAAGGTCAGAGCTTTCCAGAG	-0.509
TCATATAGGTAAAGGTGAAAGGCGAACGATATGA	1.46
CGAACGAGGGCATGAGTTGATCGCAAATGCCGAT	0.532
GCTCCTAGGTCAACTGATGGTCAGCTAAAGCTCG	-0.903
AGTCAAAGTTCATCTAGCTAACGTAAGATATGCT	1.28
TTTCCAAGGTGAGCTGAGGTCGTTGATCCAACTC	0.272
CCTAGCAGGCCAATCTGGGTTACTCAAGGCTTGA	-0.813
TCTGCTAGGTCAGTAGGTCAGCTAACGAGCTGCC	0.586
CGTCCAAGGTCAAGGACAGTGAAAGAGACTCGAA	1.03
CTCAAAAGGTCGTGCTCAGGTGAGTATACCAAAC	0.582
ACTAGAAGGCCAAGTTTGGGTCACTCAAACAAAG	-0.516
GCAGACAGGTGAGACGCAGGTAACTCAGGGTGGC	-0.435
ACTAGCAGGCCAAGGGTCAATCAAGATTAGTCCG	-0.502
AGTGAAAGTTCATCTAGGTAACGTAAGATATGCT	1.8
CAAACTAGGTCACAGGAAGGTCAAAGTCCGCATG	3.59
CGTCCAACGTCAATGCTAGGTCAGTGAAAGCATT	-0.91

Sequence	PBM binding z-score
AATGCAGGGTCACTAGGCCAGAGTAGGTACGAAT	1.45
ACTGACAGGTGAGTGAAGGTAACTCAGCTGGACG	0.18
ACTATTAGTCGACTTAGGGCAACCGATACGACGC	0.629
TCATATAGGTAAATGCTAAGTGAAAGTCCGATCT	0.478
CCTCGGAGGACGACAGGAGGTCAGAGCTGCCAGA	-0.427
CCGACTGAGGCAAGGTTACCATAACGCACAGCCA	-0.139
TTACCAAGGTGAAAGGTCGTCGATGCACGCCTTG	0.568
CGAACTAAGTCAAGGACAGTGAATCTCCGCACGC	-0.424
CGTCTAAGGTCAGAGAGGTCAGTGAATGCCGAGT	0.924
TGAATGAGGTGATAAGATCAGGGAACGTTGCAAA	0.612
CCTAGCAGGCCAGGGTCACTGAAGCATTTCGCTT	-1.43
TTATATAGGTAAACAGGTGAAAGTCCGTAAGTTA	2.26
TAGCCTAGGTCCGATCGGGCCAGTATACGCTATA	-0.601
AGAACGAGGGCAGGCTGAGTTGATAGCAGAGTAG	0.0574
GCTTACGGGTCAAAGATTATAGCATGAATAGAAT	1.41
TCTAGCAGGCCACAGGGTCACTCAAGAGGTACGG	0.0342
TAGCCTAGGTCACTGGGCCAGTATAGTACGCATC	1.2
TTACCAAGATGAAGGTCGTTGATCCCTCTGTAGA	0.286
GATATAGGGTCAAGGCCAGAGTACGCGTATTGAT	1.73
GCGAATGGGGCAAAGCAGGTTACCATAAGGTTGG	-0.887

System: PPARg DBDmut IVT, anti-PPARg (DBD mutation: PPARg1 K132A/R137A, NR concentration 270 nM)
Assay: as above
Procedure, shortened: as §1

Sequence	PBM binding z-score
TCTTGTAGATCAAGCAGGTTAATAAAGCCTGAGT	0.466
CCAGACAGGTGAAAGGTACCTCAGTCTGGTACGC	-0.542
CGTCCAAGGGCATAGGAGGTCAGTGAAGACAGAT	-0.863
CAAACTAGGTCACGATAGGTCAAAGTCGAATGAC	2.14
TCTCGGAGGACACCAAGGTCAGAGCTTTCCAGAG	-0.885
TCATATAGGTAAAGGTGAAAGGCGAACGATATGA	1.05
CGAACGAGGGCATGAGTTGATCGCAAATGCCGAT	-0.694
GCTCCTAGGTCAACTGATGGTCAGCTAAAGCTCG	0.266
AGTCAAAGTTCATCTAGCTAACGTAAGATATGCT	0.69
TTTCCAAGGTGAGCTGAGGTCGTTGATCCAACTC	0.546
CCTAGCAGGCCAATCTGGGTTACTCAAGGCTTGA	-1.24
TCTGCTAGGTCAGTAGGTCAGCTAACGAGCTGCC	0.0507
CGTCCAAGGTCAAGGACAGTGAAAGAGACTCGAA	-0.206
CTCAAAAGGTCGTGCTCAGGTGAGTATACCAAAC	0.851
ACTAGAAGGCCAAGTTTGGGTCACTCAAACAAAG	-0.287
GCAGACAGGTGAGACGCAGGTAACTCAGGGTGGC	-0.858
ACTAGCAGGCCAAGGGTCAATCAAGATTAGTCCG	-0.4
AGTGAAAGTTCATCTAGGTAACGTAAGATATGCT	1.64
CAAACTAGGTCACAGGAAGGTCAAAGTCCGCATG	2.12
CGTCCAACGTCAATGCTAGGTCAGTGAAAGCATT	-0.198

Sequence	PBM binding z-score
AATGCAGGGTCACTAGGCCAGAGTAGGTACGAAT	0.273
ACTGACAGGTGAGTGAAGGTAACTCAGCTGGACG	-0.257
ACTATTAGTCGACTTAGGGCAACCGATACGACGC	1.12
TCATATAGGTAAATGCTAAGTGAAAGTCCGATCT	0.946
CCTCGGAGGACGACAGGAGGTCAGAGCTGCCAGA	-1.79
CCGACTGAGGCAAGGTTACCATAACGCACAGCCA	-0.814
TTACCAAGGTGAAAGGTCGTCGATGCACGCCTTG	0.68
CGAACTAAGTCAAGGACAGTGAATCTCCGCACGC	-0.249
CGTCTAAGGTCAGAGAGGTCAGTGAATGCCGAGT	-0.453
TGAATGAGGTGATAAGATCAGGGAACGTTGCAAA	0.281
CCTAGCAGGCCAGGGTCACTGAAGCATTTCGCTT	-1.48
TTATATAGGTAAACAGGTGAAAGTCCGTAAGTTA	1.83
TAGCCTAGGTCCGATCGGGCCAGTATACGCTATA	-1.51
AGAACGAGGGCAGGCTGAGTTGATAGCAGAGTAG	-0.0164
GCTTACGGGTCAAAGATTATAGCATGAATAGAAT	1.16
TCTAGCAGGCCACAGGGTCACTCAAGAGGTACGG	-1.16
TAGCCTAGGTCACTGGGCCAGTATAGTACGCATC	0.865
TTACCAAGATGAAGGTCGTTGATCCCTCTGTAGA	0.663
GATATAGGGTCAAGGCCAGAGTACGCGTATTGAT	1.98
GCGAATGGGGCAAAGCAGGTTACCATAAGGTTGG	-1.21

— the supplement of paper PMC6555819
